# Measured values as given in PubChem BioAssay AID624405 (Broad Institute, 2012).
# In all, about 1,900 compounds went through this assay and about 250 (13%) were called active. Roughly 4% stayed inconclusive and do not appear here.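 The calls were made as follows: active = fitted curve reaches 40% rescue activity at or below the top valid dose, in every test run; inconclusive = test runs disagree, some active and some inactive; inactive = every run misses the threshold or moves the wrong way.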 A selection follows. Measured potencies and affinities stand elsewhere.
# Experiment: suppressors of statin myotoxicity in myotubes, dose response, cell-based, C2C12 myotubes, ATP luminescence, cherry pick (AID 624405);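 also: myotubes are challenged with simvastatin at 10 µM to lower ATP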
# Conditions: C2C12 myotubes + simvastatin, 48 h, scaled: DMSO wells 0, geranylgeraniol wells 100; series mostly up to 19.5 µM
row,Structure (SMILES),outcome
1,COc1cc(OC)cc(-c2nc(N)n[nH]2)c1,inactive
2,Cc1cccc(NC(=O)c2ccccc2C(=O)O)c1,inactive
3,O=C(Nc1cccc(NC(=O)c2ccccc2F)c1)c1ccccc1,inactive
4,C[C@H](CO)N1C[C@H](C)[C@@H](CN(C)C(=O)Nc2ccc(F)cc2)OCCCC[C@H](C)Oc2ccc(NC(=O)Cc3ccccc3)cc2C1=O,inactive
5,Cc1cccc(OCC(=O)Nc2cc(C)on2)c1,inactive
6,Cc1cc(C)cc(NC(=O)c2ccc(CSc3nnc(C)s3)cc2)c1,inactive
7,Cc1cccc(-c2noc(Cc3ccc(Cl)cc3)n2)c1,inactive
8,Cc1ccc2nc(-c3ccccc3Cl)cc(C(=O)Nc3cc(C)on3)c2c1,inactive
9,COc1ccc(NC(=O)Nc2ccc3c(c2)C(=O)N([C@@H](C)CO)C[C@@H](C)[C@@H](CN(C)Cc2ccc(C(F)(F)F)cc2)OCCCC[C@H](C)O3)cc1,inactive
10,CCOc1ccc(-c2nc(CSCC(=O)NCCN3CCOCC3)c(C)o2)cc1,inactive
11,COc1ccc(NC(=O)Nc2cccc3c2O[C@@H](CN(C)C(=O)Nc2cccc4ccccc24)[C@H](C)CN([C@H](C)CO)C3=O)cc1,inactive
12,Cc1cc(=O)[nH]c(Nc2c(C)n(C)n(-c3ccccc3)c2=O)n1,inactive
13,Cn1ccnc1SCC(=O)Nc1ccccc1,inactive
14,O=C(Cc1cccs1)Nc1nnc(Cc2ccccc2)s1,inactive
15,CCOC(=O)c1cnn(-c2ccccc2)c1-n1cccc1,inactive
16,CC(=O)O[C@@H]1[C@H]2[C@@H](C[C@@H](C)[C@@H]3C=CC(=O)[C@@]13C)OC(=O)[C@@H]2C,inactive
17,COc1ccc(S(=O)(=O)NC(CC(=O)NCc2ccc3c(c2)OCO3)c2ccco2)cc1 (stereo unspecified),inactive
18,COc1ccc(S(=O)(=O)NCCC(=O)NCc2ccccc2)cc1,inactive
19,O=C(Nc1ncn[nH]1)c1c(Cl)ccc(Cl)c1Cl,inactive
20,CCCS(=O)(=O)N1CCCC(C(=O)NCCN2CCC(Cc3ccccc3)CC2)C1 (stereo unspecified),inactive
21,CCOC(=O)CC(=O)CSc1ncc(C(=O)OCC)c(N)n1,inactive
22,CC(=O)N(C)c1ccc(NC(=O)Cc2cccc3ccccc23)cc1,inactive

row,Structure (SMILES),outcome
1,C[C@H]1CN([C@@H](C)CO)C(=O)c2cccc(NS(=O)(=O)c3ccc(Cl)cc3)c2O[C@H]1CN(C)Cc1ccc(-c2ccccc2)cc1,inactive
2,COc1ccc(OCC(O)CN2C(=O)NC(C)(C)C2=O)cc1 (stereo unspecified),inactive
3,CN(C)CCCNc1ncnc2c1cnn2Cc1ccccc1Cl,inactive
4,CNC(=O)Cn1ncc2c(C)n(Cc3ccc(C)cc3)c(C)c2c1=O,inactive
5,Cc1ccc(CC(=O)c2ccc(Cl)cc2)cc1,inactive
6,COC(=O)c1cccc(OCC(O)Cn2ccnc2)c1 (stereo unspecified),inactive
7,C[C@H]1CN([C@@H](C)CO)C(=O)Cc2cc(NS(=O)(=O)c3ccc(F)cc3)ccc2O[C@@H]1CN(C)Cc1ccc2c(c1)OCO2,inactive
8,C[C@H]1CN([C@@H](C)CO)C(=O)c2cccc(NC(=O)Nc3ccc4c(c3)OCO4)c2O[C@H]1CN(C)S(=O)(=O)c1ccc(Cl)cc1,inactive
9,C[C@@H]1CCCCO[C@@H](CN(C)CC2CCCCC2)[C@@H](C)CN([C@H](C)CO)C(=O)c2cc(NS(=O)(=O)c3ccc(F)cc3)ccc2O1,inactive
10,Cc1ccc(C(=O)NNC(=O)C2CCN(Cc3ccc(Cl)c(Cl)c3)CC2)cc1,inactive
11,C[C@H](CO)N1C[C@H](C)[C@@H](CN(C)CC2CCCCC2)Oc2ccc(NS(=O)(=O)c3ccc(Cl)cc3)cc2CC1=O,inactive
12,COc1ccc(S(=O)(=O)Nc2ccc3c(c2)CC(=O)N([C@@H](C)CO)C[C@H](C)[C@@H](CN(C)Cc2ccccc2)O3)cc1,inactive
13,COc1ccc(CN(C)C[C@H]2Oc3ccc(NS(=O)(=O)c4ccc(F)cc4)cc3CC(=O)N([C@H](C)CO)C[C@H]2C)cc1,inactive
14,C[C@@H]1CN([C@H](C)CO)C(=O)Cc2cc(NS(=O)(=O)c3ccc(Cl)cc3)ccc2O[C@@H]1CN(C)Cc1ccc(C(F)(F)F)cc1,inactive
15,C[C@@H]1CN([C@H](C)CO)C(=O)Cc2cc(NS(=O)(=O)c3ccc(Cl)cc3)ccc2O[C@H]1CN(C)Cc1ccc2c(c1)OCO2,inactive
16,C[C@@H]1CN([C@H](C)CO)C(=O)Cc2cc(NS(=O)(=O)c3ccc(F)cc3)ccc2O[C@H]1CN(C)CC1CCCCC1,inactive
17,COc1ccc(S(=O)(=O)Nc2ccc3c(c2)C(=O)N([C@H](C)CO)C[C@@H](C)[C@H](CN(C)S(=O)(=O)c2ccc(F)cc2)OCCCC[C@@H](C)O3)cc1,inactive
18,CCn1c(CSc2nc3ccccc3[nH]2)n[nH]c1=S,inactive
19,COc1ccc(S(=O)(=O)Nc2ccc3c(c2)CC(=O)N([C@@H](C)CO)C[C@@H](C)[C@H](CN(C)Cc2ccc(Oc4ccccc4)cc2)O3)cc1,inactive
20,COc1cc(C)c(C(C)C)cc1S(=O)(=O)NCCCn1ccnc1,inactive
21,COC(=O)c1sc(S(=O)(=O)Nc2ccc3cn[nH]c3c2)c(C(=O)OC)c1C,inactive
22,C[C@H](CO)N1C[C@H](C)[C@H](CN(C)S(=O)(=O)c2ccccc2)OCCCC[C@H](C)Oc2ccc(NS(C)(=O)=O)cc2C1=O,inactive

row,Structure (SMILES),outcome
1,COc1ccc(-n2c(SCC(=O)N3CCCCC3)nc(O)cc2=O)cc1,inactive
2,CCOC(=O)N1CCN(C(=O)C2CC(c3ccccc3OC)=NO2)CC1 (stereo unspecified),inactive
3,COc1cc2oc3ccccc3c2cc1N(CC(=O)N1CCCCC1)S(=O)(=O)c1ccc(C)cc1,inactive
4,Cn1ncc(Cl)c1C(=O)Nc1cccnc1,inactive
5,O=C(O)C1CCCCC1C(=O)Nc1ccccn1 (stereo unspecified),inactive
6,CC1CCN(C(=O)c2cc(F)c(F)cc2Cl)CC1,inactive
7,CCCCCCC(=O)N1CCN(c2cc3c(cc2F)c(=O)c(C(=O)O)cn3CC)CC1,inactive
8,CCOc1ccccc1Nc1nc(N)nc(Cl)c1CC,inactive
9,O=C(NCc1cccnc1)C1CC(=O)N(CCc2ccccc2)C1 (stereo unspecified),inactive
10,CCOC(=O)N1CCN(c2c(N3CCN(c4cc(C)ccc4C)CC3)c(=O)c2=O)CC1,inactive
11,C[C@H]1CN([C@@H](C)CO)C(=O)c2cccc(NS(=O)(=O)c3cccs3)c2O[C@@H]1CN(C)Cc1ccc(Oc2ccccc2)cc1,inactive
12,C[C@H](CO)N1C[C@H](C)[C@@H](CN(C)Cc2ccc3c(c2)OCO3)Oc2ccc(NS(=O)(=O)c3ccc(F)cc3)cc2CC1=O,inactive
13,CCCS(=O)(=O)N1CCCC(C(=O)N2CCN(c3ccccc3)CC2)C1 (stereo unspecified),inactive
14,COc1ccc(OC)c(CNC(=O)C2CCCN(c3nc4ccccc4o3)C2)c1 (stereo unspecified),inactive
15,CN(C)c1nc(Oc2ccc(C(=O)OCC(=O)Nc3ccccc3)cc2)nc(N(C)C)n1,inactive
16,COc1ccc(C#Cc2ccc3c(c2)O[C@H](CN(C)C(=O)Nc2cccc(OC)c2)[C@@H](C)CN([C@H](C)CO)S3(=O)=O)cc1,inactive
17,C[C@H](CO)N1C[C@H](C)[C@H](CN(C)C(=O)Cc2ccccc2)OCCCC[C@H](C)Oc2ccc(NC(=O)Nc3ccc(C(F)(F)F)cc3)cc2C1=O,inactive
18,Cc1csc2nc(CNC(=O)c3cccc(C(F)(F)F)c3)cn12,inactive
19,O=C(NCC(=O)N(Cc1cccs1)C(C(=O)NC1CCCCC1)c1cccnc1)c1ccco1 (stereo unspecified),inactive
20,O=C(Nc1ccccc1Cl)N1C[C@H]2[C@@H](c3ccccc31)[C@@H](CO)N2Cc1ccccc1,inactive
21,COc1ccc(N2C(=O)CSC23C(=O)Nc2ccccc23)cc1 (stereo unspecified),inactive
22,C[C@@H]1CCCCO[C@H](CN(C)S(=O)(=O)c2ccc(Cl)cc2)[C@H](C)CN([C@H](C)CO)C(=O)c2cc(NS(C)(=O)=O)ccc2O1,inactive

row,Structure (SMILES),outcome
1,C[C@H](CO)N1C[C@H](C)[C@@H](CN(C)Cc2ccc(C(F)(F)F)cc2)Oc2ccc(NC(=O)C3CCCCC3)cc2CC1=O,inactive
2,N#Cc1ccc(C(=O)NCC(c2ccco2)N2CCCCC2)cc1 (stereo unspecified),inactive
3,CC(C)(C)n1nnnc1C(c1cccnc1)N1CCN(c2ccccc2F)CC1 (stereo unspecified),inactive
4,CCOC(=O)c1sc(NCC2CCCO2)nc1C (stereo unspecified),inactive
5,Cc1noc(C)c1S(=O)(=O)Nc1cccc2c1O[C@@H](CN(C)S(C)(=O)=O)[C@@H](C)CN([C@H](C)CO)C2=O,inactive
6,C[C@@H]1CN([C@@H](C)CO)C(=O)c2cccc(NC(=O)c3ccc(-c4nccs4)cc3)c2O[C@@H]1CN(C)Cc1ccc(C(F)(F)F)cc1,inactive
7,CC(C)(C)C(=O)Nc1ccc(C(=O)NCc2cccnc2)cc1,inactive
8,COc1cc(OC)cc(C(=O)NCc2cccnc2)c1,inactive
9,COc1cnc(N(C)C)nc1Sc1ccc(Cl)cc1,inactive
10,CCOC(=O)c1nnc(-c2ccc(C)cc2)nc1Sc1ccc(Cl)cc1,inactive
11,COc1ccc(S(=O)(=O)Nc2ccc3c(c2)C(=O)N([C@@H](C)CO)C[C@@H](C)[C@H](CN(C)S(=O)(=O)c2ccc(F)cc2)OCCCC[C@@H](C)O3)cc1,inactive
12,COc1ccc(C(=O)c2nc3c(n2O)CCCC3)cc1OC,inactive
13,Cc1ccc2nc(-c3cccc(NC(=O)c4ccc5c(c4)OCCO5)c3)oc2c1,inactive
14,Cc1ccc(-c2csc(-c3c[nH]c4ccccc34)n2)cc1,inactive
15,COc1ccc(-c2noc(CCCC(=O)NCCc3ccccc3)n2)cc1OC,inactive
16,CC(C)NC(=O)N(C)C[C@@H]1Oc2ccc(NC(=O)Nc3cccc4ccccc34)cc2CC(=O)N([C@@H](C)CO)C[C@@H]1C,inactive
17,O=C(NCC(=O)N(Cc1ccccc1)C(C(=O)NC1CCCCC1)c1ccco1)c1ccco1 (stereo unspecified),inactive
18,COc1ccc(CNC(=O)C2CCCN(S(=O)(=O)c3ccc4c(c3)CCCN4C(C)=O)C2)cc1 (stereo unspecified),inactive
19,COc1ccc(CNS(=O)(=O)c2ccc3c(c2)CCN3C(=O)C2CCC2)cc1,inactive
20,C[C@@H]1CCCCO[C@@H](CN(C)S(=O)(=O)c2ccc(Cl)cc2)[C@H](C)CN([C@@H](C)CO)C(=O)c2cc(NS(C)(=O)=O)ccc2O1,inactive
